# Reference: publication PMC7862700, “An all-to-all approach to the identification of sequence-specific readers for epigenetic DNA modifications on cytosine”
# Experiments:
# Assay in all cases: DAPPL (digital affinity profiling via proximity ligation, sequencing); 10 mM Tris-HCl pH 7.5, 50 mM NaCl, 1 mM DTT, 4% glycerol, room temperature, 30 min; GST-TFs on glutathione beads, 16-mer random dsDNA library, 0.1% formaldehyde crosslink after washing; high values mean tight binding
# FLI1 = target: T1, FLI1 (Homo sapiens, UniProt Q01543 1-452); settings: protein: recombinant; tags: N-terminal GST; dsDNA, one strand shown
# T1 sequence: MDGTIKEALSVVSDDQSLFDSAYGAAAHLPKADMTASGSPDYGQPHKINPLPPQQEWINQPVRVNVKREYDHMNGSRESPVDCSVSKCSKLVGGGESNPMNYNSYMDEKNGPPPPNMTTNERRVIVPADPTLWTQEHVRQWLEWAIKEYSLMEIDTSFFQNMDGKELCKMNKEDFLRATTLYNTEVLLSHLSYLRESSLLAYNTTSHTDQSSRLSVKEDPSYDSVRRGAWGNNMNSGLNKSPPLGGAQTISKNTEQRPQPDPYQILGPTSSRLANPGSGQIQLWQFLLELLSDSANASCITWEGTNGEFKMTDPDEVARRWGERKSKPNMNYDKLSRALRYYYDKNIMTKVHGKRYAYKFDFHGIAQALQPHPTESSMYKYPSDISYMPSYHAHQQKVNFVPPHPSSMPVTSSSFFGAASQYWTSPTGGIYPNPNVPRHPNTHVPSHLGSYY
# In short: (§1)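 A tag-only sample was pooled with DNA-barcoded human transcription factors that had been expressed in yeast as GST fusions and captured on glutathione beads. The pools were incubated for 30 min at room temperature with 200 nmole of a random double-stranded 16-mer DNA library in Tris/NaCl/DTT/glycerol buffer, then washed, crosslinked with 0.1% formaldehyde, proximity-ligated (BsaI/T4 ligase, 1 h, 37 °C), PCR-amplified and sequenced on an Illumina NextSeq500. Binding signal is each hexamer's read frequency for a factor divided by its frequency for the tag-only sample.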
# ELK1 = target: T2, ELK1 (Homo sapiens, UniProt P19419 1-428); settings: protein: recombinant; tags: N-terminal GST; dsDNA, one strand shown
# T2 sequence: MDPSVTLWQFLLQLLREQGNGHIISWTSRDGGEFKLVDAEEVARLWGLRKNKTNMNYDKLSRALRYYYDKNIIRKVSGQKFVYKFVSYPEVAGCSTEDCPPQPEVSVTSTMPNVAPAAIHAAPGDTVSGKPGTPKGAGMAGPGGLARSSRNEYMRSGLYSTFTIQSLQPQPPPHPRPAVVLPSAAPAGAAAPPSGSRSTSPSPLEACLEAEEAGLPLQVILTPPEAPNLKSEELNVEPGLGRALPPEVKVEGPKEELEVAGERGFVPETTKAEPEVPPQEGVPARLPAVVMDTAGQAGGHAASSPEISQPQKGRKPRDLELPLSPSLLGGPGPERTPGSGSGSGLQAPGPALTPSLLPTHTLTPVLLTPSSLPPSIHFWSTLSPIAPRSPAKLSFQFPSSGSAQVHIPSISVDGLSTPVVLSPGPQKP
# In short: as §1
# GABPA = target: T3, GABPA (Homo sapiens, UniProt Q06546 1-454); settings: protein: recombinant; tags: N-terminal GST; dsDNA, one strand shown
# T3 sequence: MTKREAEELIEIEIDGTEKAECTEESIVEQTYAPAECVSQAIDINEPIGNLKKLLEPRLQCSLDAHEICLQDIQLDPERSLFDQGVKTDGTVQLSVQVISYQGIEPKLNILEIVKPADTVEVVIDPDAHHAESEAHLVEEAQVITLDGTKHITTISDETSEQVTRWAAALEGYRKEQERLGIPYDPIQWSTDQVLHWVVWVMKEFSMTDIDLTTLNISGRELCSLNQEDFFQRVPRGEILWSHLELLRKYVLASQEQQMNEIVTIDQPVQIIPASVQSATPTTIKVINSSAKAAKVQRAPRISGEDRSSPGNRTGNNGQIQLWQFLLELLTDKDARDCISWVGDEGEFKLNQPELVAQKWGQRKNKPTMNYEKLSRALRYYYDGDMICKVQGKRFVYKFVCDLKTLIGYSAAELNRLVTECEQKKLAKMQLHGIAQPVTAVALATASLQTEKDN
# In short: as §1
# ERG = target: T4, ERG (Homo sapiens, UniProt P11308 1-479); settings: protein: recombinant; tags: N-terminal GST; dsDNA, one strand shown
# T4 sequence: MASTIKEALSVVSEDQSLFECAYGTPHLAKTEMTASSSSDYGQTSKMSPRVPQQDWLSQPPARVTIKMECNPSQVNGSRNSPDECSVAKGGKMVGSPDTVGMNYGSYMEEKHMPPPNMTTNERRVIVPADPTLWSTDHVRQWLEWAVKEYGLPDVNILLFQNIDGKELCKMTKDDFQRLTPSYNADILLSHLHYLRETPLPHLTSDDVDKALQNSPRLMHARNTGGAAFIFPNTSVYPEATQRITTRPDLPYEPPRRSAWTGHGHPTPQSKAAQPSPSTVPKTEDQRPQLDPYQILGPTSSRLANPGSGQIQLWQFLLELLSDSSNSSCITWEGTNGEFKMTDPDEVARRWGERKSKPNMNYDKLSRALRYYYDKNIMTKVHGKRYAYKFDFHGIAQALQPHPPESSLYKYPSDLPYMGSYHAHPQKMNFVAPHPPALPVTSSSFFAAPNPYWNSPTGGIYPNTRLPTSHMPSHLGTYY
# In short: as §1
# ELF1 = ELF1 (Homo sapiens, UniProt P32519 1-619); settings: protein: recombinant; tags: N-terminal GST; dsDNA, one strand shown
# In short: as §1
# EHF = target: T5, EHF (Homo sapiens, UniProt Q9NZC4 1-300); settings: protein: recombinant; tags: N-terminal GST; dsDNA, one strand shown
# T5 sequence: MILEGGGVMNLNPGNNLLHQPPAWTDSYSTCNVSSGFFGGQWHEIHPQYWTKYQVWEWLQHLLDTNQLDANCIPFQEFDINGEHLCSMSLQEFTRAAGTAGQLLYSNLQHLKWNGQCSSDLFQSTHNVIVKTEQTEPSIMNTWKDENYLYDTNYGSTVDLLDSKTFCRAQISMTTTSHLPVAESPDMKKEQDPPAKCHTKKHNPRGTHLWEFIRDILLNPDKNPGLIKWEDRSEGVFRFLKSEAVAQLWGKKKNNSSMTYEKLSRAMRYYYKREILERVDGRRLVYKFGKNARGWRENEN
# In short: as §1
# SPI1 = SPI1 (Homo sapiens, UniProt P17947 1-270); settings: protein: recombinant; tags: N-terminal GST; dsDNA, one strand shown
# In short: as §1
# SPIB = SPIB (Homo sapiens, UniProt Q01892 1-262); settings: protein: recombinant; tags: N-terminal GST; dsDNA, one strand shown
# In short: as §1
# ELK3 = target: T6, ELK3 (Homo sapiens, UniProt P41970 1-407); settings: protein: recombinant; tags: N-terminal GST; dsDNA, one strand shown
# T6 sequence: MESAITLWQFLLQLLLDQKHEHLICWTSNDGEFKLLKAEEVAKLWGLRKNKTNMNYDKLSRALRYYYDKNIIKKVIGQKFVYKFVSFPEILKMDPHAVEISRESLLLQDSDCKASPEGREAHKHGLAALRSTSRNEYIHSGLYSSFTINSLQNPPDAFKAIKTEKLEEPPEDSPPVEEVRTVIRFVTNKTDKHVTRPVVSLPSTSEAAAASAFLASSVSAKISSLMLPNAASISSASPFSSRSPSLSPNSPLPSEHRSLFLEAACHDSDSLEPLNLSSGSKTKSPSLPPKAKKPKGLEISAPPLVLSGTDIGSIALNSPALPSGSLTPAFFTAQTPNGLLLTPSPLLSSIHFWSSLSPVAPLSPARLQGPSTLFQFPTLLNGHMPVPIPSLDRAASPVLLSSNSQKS
# In short: as §1
# FEV = target: T7, FEV (Homo sapiens, UniProt Q99581 1-238); settings: protein: recombinant; tags: N-terminal GST; dsDNA, one strand shown
# T7 sequence: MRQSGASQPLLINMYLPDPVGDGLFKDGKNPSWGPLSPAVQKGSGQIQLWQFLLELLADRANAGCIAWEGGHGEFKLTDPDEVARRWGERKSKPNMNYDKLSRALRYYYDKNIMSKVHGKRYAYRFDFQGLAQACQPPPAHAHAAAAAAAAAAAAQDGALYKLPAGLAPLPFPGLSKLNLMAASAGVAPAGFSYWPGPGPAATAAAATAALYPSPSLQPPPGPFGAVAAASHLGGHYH
# In short: as §1
# ETV5 = ETV5 (Homo sapiens, UniProt P41161 1-510); settings: protein: recombinant; tags: N-terminal GST; dsDNA, one strand shown
# In short: as §1
# HSF1 = HSF1 (Homo sapiens, UniProt Q00613 1-529); settings: protein: recombinant; tags: N-terminal GST; chain copies: 3; dsDNA, one strand shown
# In short: as §1
# SPIC = target: T8, SPIC (Homo sapiens, UniProt Q8N5J4 1-248); settings: protein: recombinant; tags: N-terminal GST; dsDNA, one strand shown
# T8 sequence: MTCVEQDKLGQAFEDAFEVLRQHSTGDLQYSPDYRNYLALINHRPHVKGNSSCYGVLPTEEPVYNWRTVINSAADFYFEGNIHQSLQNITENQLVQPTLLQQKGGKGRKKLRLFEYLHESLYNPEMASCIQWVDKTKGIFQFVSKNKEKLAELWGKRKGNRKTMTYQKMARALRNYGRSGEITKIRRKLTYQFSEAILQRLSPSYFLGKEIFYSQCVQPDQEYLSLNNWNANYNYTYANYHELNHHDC
# In short: as §1
# ELF4 = ELF4 (Homo sapiens, UniProt Q99607 1-663); settings: protein: recombinant; tags: N-terminal GST; dsDNA, one strand shown
# In short: as §1
# ELK4 = target: T9, ELK4 (Homo sapiens, UniProt P28324-2 1-405); settings: protein: recombinant; tags: N-terminal GST; dsDNA, one strand shown
# T9 sequence: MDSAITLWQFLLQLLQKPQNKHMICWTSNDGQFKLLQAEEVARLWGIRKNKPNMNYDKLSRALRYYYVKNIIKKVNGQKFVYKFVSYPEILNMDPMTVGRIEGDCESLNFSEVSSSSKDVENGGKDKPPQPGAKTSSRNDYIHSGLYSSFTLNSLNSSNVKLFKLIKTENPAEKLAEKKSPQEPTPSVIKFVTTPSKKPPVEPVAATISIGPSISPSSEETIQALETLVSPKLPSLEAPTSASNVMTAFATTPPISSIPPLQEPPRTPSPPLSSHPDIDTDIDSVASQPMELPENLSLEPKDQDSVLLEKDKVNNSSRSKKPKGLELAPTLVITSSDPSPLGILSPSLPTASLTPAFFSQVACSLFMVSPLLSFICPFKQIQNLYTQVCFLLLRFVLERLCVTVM
# In short: as §1
# ETV2 = target: T10, ETV2 (Homo sapiens, UniProt O00321 1-342); settings: protein: recombinant; tags: N-terminal GST; dsDNA, one strand shown
# T10 sequence: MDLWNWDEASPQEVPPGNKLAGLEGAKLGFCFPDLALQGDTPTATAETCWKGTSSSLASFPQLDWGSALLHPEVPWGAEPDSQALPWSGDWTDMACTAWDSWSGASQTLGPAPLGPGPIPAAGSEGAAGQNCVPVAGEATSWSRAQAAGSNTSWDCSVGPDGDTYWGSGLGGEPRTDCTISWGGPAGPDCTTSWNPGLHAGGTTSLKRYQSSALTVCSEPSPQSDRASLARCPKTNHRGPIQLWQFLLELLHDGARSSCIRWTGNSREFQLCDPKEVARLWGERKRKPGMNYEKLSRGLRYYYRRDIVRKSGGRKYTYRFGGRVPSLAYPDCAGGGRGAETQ
# In short: as §1
# ELF3 = target: T11, ELF3 (Homo sapiens, UniProt P78545 1-371); settings: protein: recombinant; tags: N-terminal GST; dsDNA, one strand shown
# T11 sequence: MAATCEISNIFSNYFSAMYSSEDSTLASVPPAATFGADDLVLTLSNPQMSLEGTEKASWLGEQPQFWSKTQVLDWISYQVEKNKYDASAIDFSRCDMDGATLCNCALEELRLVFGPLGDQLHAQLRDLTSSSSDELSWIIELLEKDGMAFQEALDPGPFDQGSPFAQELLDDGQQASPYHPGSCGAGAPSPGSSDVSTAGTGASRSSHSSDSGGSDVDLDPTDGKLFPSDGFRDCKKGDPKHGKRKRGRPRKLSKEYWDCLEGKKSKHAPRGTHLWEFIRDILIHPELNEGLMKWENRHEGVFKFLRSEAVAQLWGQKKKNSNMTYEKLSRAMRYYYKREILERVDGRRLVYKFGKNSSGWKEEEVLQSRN
# In short: as §1
# CRX = CRX (Homo sapiens, UniProt O43186 1-299); settings: protein: recombinant; tags: N-terminal GST; dsDNA, one strand shown
# In short: as §1
# ETV1 = ETV1 (Homo sapiens, UniProt P50549 1-477); settings: protein: recombinant; tags: N-terminal GST; dsDNA, one strand shown
# In short: as §1
# Chain of ETV5 (P41161 whole entry): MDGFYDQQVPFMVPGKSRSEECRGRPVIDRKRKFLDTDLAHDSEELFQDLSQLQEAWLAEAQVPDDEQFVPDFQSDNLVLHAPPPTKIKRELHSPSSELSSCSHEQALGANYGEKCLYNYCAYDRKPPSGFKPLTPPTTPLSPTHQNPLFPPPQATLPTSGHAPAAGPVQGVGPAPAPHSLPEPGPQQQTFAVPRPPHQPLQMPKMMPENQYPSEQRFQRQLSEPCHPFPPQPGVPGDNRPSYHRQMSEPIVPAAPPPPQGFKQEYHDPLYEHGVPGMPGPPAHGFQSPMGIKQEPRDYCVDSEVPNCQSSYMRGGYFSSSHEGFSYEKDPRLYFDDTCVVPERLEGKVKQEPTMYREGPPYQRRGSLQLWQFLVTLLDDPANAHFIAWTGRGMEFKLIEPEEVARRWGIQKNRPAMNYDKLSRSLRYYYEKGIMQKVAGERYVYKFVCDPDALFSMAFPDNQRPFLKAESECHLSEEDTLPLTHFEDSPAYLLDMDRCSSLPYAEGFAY
# Chain of ELF1 (P32519 whole entry): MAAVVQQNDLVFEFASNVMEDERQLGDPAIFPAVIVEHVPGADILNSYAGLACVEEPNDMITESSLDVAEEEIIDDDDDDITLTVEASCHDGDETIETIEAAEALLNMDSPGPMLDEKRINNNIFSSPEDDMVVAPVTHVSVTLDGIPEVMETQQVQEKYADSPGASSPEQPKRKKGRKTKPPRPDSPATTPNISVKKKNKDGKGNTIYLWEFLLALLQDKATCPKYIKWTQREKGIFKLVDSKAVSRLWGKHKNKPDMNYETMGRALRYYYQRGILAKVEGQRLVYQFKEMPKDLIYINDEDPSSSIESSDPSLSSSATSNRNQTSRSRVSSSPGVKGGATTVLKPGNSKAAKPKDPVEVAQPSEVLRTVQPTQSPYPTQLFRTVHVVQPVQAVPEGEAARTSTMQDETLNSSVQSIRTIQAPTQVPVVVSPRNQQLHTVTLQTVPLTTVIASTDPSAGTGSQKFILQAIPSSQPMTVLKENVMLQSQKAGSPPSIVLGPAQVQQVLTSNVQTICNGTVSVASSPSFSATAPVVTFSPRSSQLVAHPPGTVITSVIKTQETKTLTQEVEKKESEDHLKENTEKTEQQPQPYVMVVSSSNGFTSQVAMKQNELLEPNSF
# Chain of HSF1 (Q00613 whole entry): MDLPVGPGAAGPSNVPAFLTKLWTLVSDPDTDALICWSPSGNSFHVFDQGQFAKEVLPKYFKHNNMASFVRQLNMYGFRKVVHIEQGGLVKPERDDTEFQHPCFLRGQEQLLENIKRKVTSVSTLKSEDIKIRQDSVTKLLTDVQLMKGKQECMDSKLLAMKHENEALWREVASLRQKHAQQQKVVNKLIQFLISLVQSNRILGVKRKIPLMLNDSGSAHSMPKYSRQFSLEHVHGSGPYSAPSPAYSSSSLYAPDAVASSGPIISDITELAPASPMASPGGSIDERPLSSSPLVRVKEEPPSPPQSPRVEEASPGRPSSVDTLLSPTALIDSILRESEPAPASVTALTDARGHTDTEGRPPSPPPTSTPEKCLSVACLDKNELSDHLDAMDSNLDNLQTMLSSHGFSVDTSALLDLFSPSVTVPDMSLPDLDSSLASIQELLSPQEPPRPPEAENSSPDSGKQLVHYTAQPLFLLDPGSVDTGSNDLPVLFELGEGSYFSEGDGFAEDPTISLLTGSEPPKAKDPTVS
# Chain of ELF4 (Q99607 whole entry): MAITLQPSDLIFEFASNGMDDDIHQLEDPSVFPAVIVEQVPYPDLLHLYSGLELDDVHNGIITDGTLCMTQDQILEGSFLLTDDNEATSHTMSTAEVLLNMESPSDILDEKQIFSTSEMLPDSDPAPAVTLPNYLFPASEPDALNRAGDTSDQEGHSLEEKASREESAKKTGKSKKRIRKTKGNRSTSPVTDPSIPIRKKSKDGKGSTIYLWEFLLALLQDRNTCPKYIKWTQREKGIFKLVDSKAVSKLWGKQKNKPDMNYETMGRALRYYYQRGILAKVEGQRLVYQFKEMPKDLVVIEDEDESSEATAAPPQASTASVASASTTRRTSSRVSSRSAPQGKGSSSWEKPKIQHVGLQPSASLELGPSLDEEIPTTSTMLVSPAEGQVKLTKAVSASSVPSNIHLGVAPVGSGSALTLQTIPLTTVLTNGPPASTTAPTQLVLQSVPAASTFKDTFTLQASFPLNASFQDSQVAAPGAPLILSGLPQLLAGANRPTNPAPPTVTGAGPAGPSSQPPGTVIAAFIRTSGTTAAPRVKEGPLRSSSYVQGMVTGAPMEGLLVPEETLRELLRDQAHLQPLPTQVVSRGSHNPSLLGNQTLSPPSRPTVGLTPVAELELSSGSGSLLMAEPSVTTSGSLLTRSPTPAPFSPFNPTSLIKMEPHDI
# Chain of SPIB (Q01892 whole entry): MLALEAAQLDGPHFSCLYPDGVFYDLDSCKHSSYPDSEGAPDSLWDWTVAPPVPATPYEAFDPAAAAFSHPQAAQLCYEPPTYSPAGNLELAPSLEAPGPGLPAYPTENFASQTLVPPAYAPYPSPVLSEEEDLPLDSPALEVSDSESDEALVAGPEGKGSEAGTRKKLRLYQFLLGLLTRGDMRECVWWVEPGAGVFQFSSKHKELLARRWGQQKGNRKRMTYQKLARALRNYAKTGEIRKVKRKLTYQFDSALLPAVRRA
# Chain of CRX (O43186 whole entry): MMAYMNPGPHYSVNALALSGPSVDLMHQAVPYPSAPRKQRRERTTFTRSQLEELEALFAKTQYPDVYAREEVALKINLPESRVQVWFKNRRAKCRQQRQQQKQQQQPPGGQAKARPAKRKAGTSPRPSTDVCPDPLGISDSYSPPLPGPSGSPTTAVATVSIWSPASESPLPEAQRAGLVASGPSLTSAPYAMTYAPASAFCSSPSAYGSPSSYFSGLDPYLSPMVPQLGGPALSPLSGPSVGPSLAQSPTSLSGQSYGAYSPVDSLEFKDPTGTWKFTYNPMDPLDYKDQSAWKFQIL
# Chain of ETV1 (P50549 whole entry): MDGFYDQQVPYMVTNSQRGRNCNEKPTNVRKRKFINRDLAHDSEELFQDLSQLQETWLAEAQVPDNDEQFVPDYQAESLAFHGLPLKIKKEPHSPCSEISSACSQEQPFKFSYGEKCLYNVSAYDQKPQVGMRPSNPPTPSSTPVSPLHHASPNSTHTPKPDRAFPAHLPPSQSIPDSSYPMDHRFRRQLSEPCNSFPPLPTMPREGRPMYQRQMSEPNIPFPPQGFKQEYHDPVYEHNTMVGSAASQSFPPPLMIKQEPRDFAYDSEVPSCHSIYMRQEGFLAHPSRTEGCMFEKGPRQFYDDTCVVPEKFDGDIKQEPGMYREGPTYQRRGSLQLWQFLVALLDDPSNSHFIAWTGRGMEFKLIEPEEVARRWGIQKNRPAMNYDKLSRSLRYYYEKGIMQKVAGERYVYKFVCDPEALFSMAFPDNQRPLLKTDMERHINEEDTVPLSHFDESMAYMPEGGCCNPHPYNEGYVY
sequence,measurement,setting,value
ATAACA,binding signal,FLI1,"1.2 fold enrichment (6-mer frequency, TF over GST control)"
same,binding signal,ELK1,"1.29 fold enrichment (6-mer frequency, TF over GST control)"
same,binding signal,GABPA,"1.22 fold enrichment (6-mer frequency, TF over GST control)"
same,binding signal,ERG,"1.25 fold enrichment (6-mer frequency, TF over GST control)"
same,binding signal,ELF1,"1.28 fold enrichment (6-mer frequency, TF over GST control)"
same,binding signal,EHF,"1.19 fold enrichment (6-mer frequency, TF over GST control)"
same,binding signal,SPI1,"1.16 fold enrichment (6-mer frequency, TF over GST control)"
same,binding signal,SPIB,"1.33 fold enrichment (6-mer frequency, TF over GST control)"
same,binding signal,ELK3,"1.24 fold enrichment (6-mer frequency, TF over GST control)"
same,binding signal,FEV,"1.28 fold enrichment (6-mer frequency, TF over GST control)"
same,binding signal,ETV5,"1.25 fold enrichment (6-mer frequency, TF over GST control)"
same,binding signal,HSF1,"1.2 fold enrichment (6-mer frequency, TF over GST control)"
same,binding signal,SPIC,"1.31 fold enrichment (6-mer frequency, TF over GST control)"
same,binding signal,ELF4,"1.28 fold enrichment (6-mer frequency, TF over GST control)"
same,binding signal,ELK4,"1.2 fold enrichment (6-mer frequency, TF over GST control)"
same,binding signal,ETV2,"1.28 fold enrichment (6-mer frequency, TF over GST control)"
same,binding signal,ELF3,"1.21 fold enrichment (6-mer frequency, TF over GST control)"
same,binding signal,CRX,"1.39 fold enrichment (6-mer frequency, TF over GST control)"
same,binding signal,ETV1,"1.24 fold enrichment (6-mer frequency, TF over GST control)"
